Measured values taken from the supplement of paper PMC6853941.

System: MCF10A
Assay: perturbation Mahalanobis distance of morphological profile vs DMSO controls (Mahalanobis distance (SD units)); higher = stronger morphological change, active = 7 or more
Settings: screen batch: Batch2_Mahalanobis_Distance; 72 h
Method: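 MCF10A cells were seeded onto drugs dispensed acoustically into 384-well plates, using one dose per drug chosen from its human peak plasma concentration, and incubated for 72 h at 37 °C. Cells were stained for DNA, tubulin and mitochondria and imaged; 78 CellProfiler features were extracted, plate-normalised and compared with DMSO wells.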

SMILES | perturbation Mahalanobis distance
C#C[C@]1(O)CC[C@H]2[C@@H]3CCC4=CC(=O)CC[C@@H]4[C@H]3CC[C@@]21CC [Levonorgestrel] (0.24 µM) | 2.71 (inactive)
CCN(CC)C(=S)SSC(=S)N(CC)CC [Disulfiram] (6.7 µM) | 3 (inactive)
Nc1nc2ccc(OC(F)(F)F)cc2s1 [Riluzole] (4.3 µM) | 3.82 (inactive)
COc1cc2nc(N3CCN(C(=O)C4CCCO4)CC3)nc(N)c2cc1OC (stereo unspecified) [Terazosin] (1 µM) | 2.82 (inactive)
COc1ccccc1Oc1c(NS(=O)(=O)c2ccc(C(C)(C)C)cc2)nc(-c2ncccn2)nc1OCCO [Bosentan] (33.6 µM) | 5.42 (inactive)
CCN(CC)Cc1cc(Nc2ccnc3cc(Cl)ccc23)ccc1O [Amodiaquine] (0.7 µM) | 2.97 (inactive)
CN(C)CCCN1c2ccccc2CCc2ccccc21 [Imipramine] (6.2 µM) | 4.52 (inactive)
CC(C)C1CCC(C(=O)N[C@H](Cc2ccccc2)C(=O)O)CC1 (stereo partly specified) [Nateglinide] (66.1 µM) | 3.16 (inactive)
NN1CCOC1=O [3-Amino-2-Oxazolidinone] (49 µM) | 2.76 (inactive)
C[C@](N)(Cc1ccc(O)cc1)C(=O)O [Metyrosine] (71.7 µM) | 3.02 (inactive)
C[C@]12C=CC(=O)N[C@@H]1CC[C@@H]1[C@@H]2CC[C@]2(C)[C@@H](C(=O)Nc3cc(C(F)(F)F)ccc3C(F)(F)F)CC[C@@H]12 [Dutasteride] (12 µM) | 2.96 (inactive)
